From PubChem BioAssay (NCI) come the findings set out here.

Several values for one entry are separate records, joined by “and”; a condition that tells them apart may be missing. Equal entries are not always repeated. Compounds without any hit were thinned out: in the full panel of roughly 83,000, 20% have a hit.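 Method: cells in 96-well plates; compound added at one concentration; 48 h incubation; percent growth measured; values under 10 scored active.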 A number with no mark means an inactive call. Activity calls are given as the source filed them.

One experiment concerns RPMI-8226 leukemia. Description: NCI-60 one-dose screen, 48 h (100 = growth as untreated, 0 = no growth, -100 = all killed). The settings on record: 10 µM. As for the experimental part: Growth inhibition of the RPMI-8226 human tumor cell line is measured as a screen for anti-cancer activity. Cells are grown in 96 well plates and exposed to the test compound for 48 hours. Compounds are tested at a single concentration, which is 10^-5 M for most compounds. The reported endpoint is percent growth (GI% or GIPRCNT), where numbers from 0 - 100% represent growth inhibition, and numbers from -100% - 0 represent cell death. For example, a value of 40 represents 60% growth inhibition. A value of 0 means no net growth occurred over the course of the experiment. A value of -40 indicates 40% of cells at the beginning of the experiment died by the end of the experiment. A value of -100 means all cells are dead at the end of the experiment.
NCI-60 Human Tumor Cell Lines Screen was performed using the standard one-dose NCI protocol, which is described in more detail at https://dtp.cancer.gov/discovery_development/nci-60/default.htm.
Compounds with GIPRCNT values below 10 were considered active. Activity score was based on GIPRCNT using the following formula: […]
Score is 0 for GIPRCNT values of 100 or above, 50 for GIPRCNT values of 0, and 100 for GIPRCNT values of -100.
Take `CS/C(=C\c1ccc(C(=O)c2ccc(C)cc2)n1C)S(C)=O` (stereo not given): the growth is 70.2%.

The experiment is the same for the next values; noted with them: 10 µM unless noted.
On to `CC(C)(C)OC(=O)c1ccc(NCc2cc(O)ccc2O)cc1`, for which the growth is 1.66% (active).

For the compound `O=C(N=C1C(=O)C2(CCCCC2)C2(N=C(c3ccccc3)OC2=O)C12CCCCC2)c1ccccc1` (stereo not given), the growth is 53.2%.

With `COc1ccc(COC=O)cc1`, the growth is 103%.

Take `Nc1ccc2ccc(NS(=O)(=O)N3CCCCC3)cc2c1`: the growth is 46%.

With `Nc1ccccc1SC1CC(=O)N(c2ccc(I)cc2)C1=O` (stereo not given), the growth is 85.1%.

Turning to `CN(C)CC(CN(C)C)C(O)c1ccccc1` (stereo not given), the growth is 108%.

In the case of `COC1C(OC(N)=O)C(O)C(Oc2ccc3c(O)c(NC(=O)c4ccc(O)c(CC=C(C)C)c4)c(=O)oc3c2C)OC1(C)C` (stereo not given), the growth was 99.5% and 80.1%.

`CC(C)(C)C1=CC(=O)C(C(C)(C)C)=CC1=O`: the growth was 86.9% and 102%.

For `CCOC(=O)CN1CCC(C(=O)OCC)CC1`, the growth is 95.8%.

Take `O=C1C2=C(Nc3cc(Cl)ccc3N2)OC1c1c[nH]c2ccc(COc3ccccc3)cc12` (stereo not given): the growth was 59.3%.

For `NCCCCCC(=O)O`, the growth was 99.6% and 94.5%.

As for `CCCCCCC(C)CC1=C(O)c2ccccc2C(=O)C1=O` (stereo not given), the growth is 37.6%.

As for `CC(C)(C)C1CCC(=NO)CC1` (stereo not given), the growth was 92.5%.

For the compound `Nc1ccccc1SC(CC(=O)c1ccccc1)c1cccc([N+](=O)[O-])c1` (stereo not given), the growth is -30.1% (active) and -4.39% (active).

Turning to `O=C(O)C(Cc1ccc(OS(=O)(=O)Cc2ccccc2)cc1)NS(=O)(=O)Cc1ccccc1` (stereo not given), the growth is 110% and 102%.

Take `CS(=O)(=O)OCC1NC(=O)C(COS(C)(=O)=O)NC1=O` (stereo not given): the growth is 82.7% and 90%.

Turning to `O=C(NC(CSSCC(NC(=O)OCc1ccccc1)C(=O)O)C(=O)O)OCc1ccccc1` (stereo not given), the growth is 64.7% and 95.7%.

Turning to `Cc1nc(Nc2ccc(Cl)cc2)c2cnn(-c3ccccc3)c2n1`, the growth was 108%.

Regarding `COc1cc(Cl)ccc1C`, the growth was 105%.

`c1ccc2c[n+](Cc3ccc4ccccc4n3)ccc2c1`: the growth was 57.2%.

With `CC(=O)Nc1ccc2oc(=O)ccc2c1`, the growth was 104%.

With `C(=N\OCCc1ccccc1)/c1ccccn1`, the growth is 117% and 98.3%.

Turning to `C#CCOC(=O)C(N)CS` (stereo not given), the growth is 102%.

Consider `CCCC(=O)Oc1ccc2ccccc2c1`, for which the growth is 94.4%.

On to `CC(=O)Oc1ccc(C(c2ccc(OC(C)=O)cc2)c2ccccn2)cc1`, for which the growth was 82.9% and 104%.

In the case of `COc1ccc(CCNC(=S)NN)cc1OC`, the growth was 99%.

As to `COc1ccc(CCl)c(C)c1OC`, the growth was 106%.

Regarding `Cc1ccc2cccc([N+](=O)[O-])c2n1`, the growth was 111% and 92.8%.

In the case of `CC(=O)Oc1cc(C)c(OC(C)=O)c(C)c1C`, the growth was 92.1%.

Turning to `CC1CC(O)CC(C)(C)C1.CC1CC(O)CC(C)(C)C1.CC1CC(O)CC(C)(C)C1.CC1CC(O)CC(C)(C)C1.[Ti]` (stereo not given), the growth was 96.5%.

Regarding `C/C(CC(C)C)=N/NC(N)=S`, the growth was 73.7%.

`OCCSc1ccc(Cl)cc1`: the growth was 122% and 84.6%.

For `NC1=NC(c2ccccc2)N=C(Nc2ccccc2)N1` (stereo not given), the growth is 95.5% and 130%.

As for `O=C1C=CC(=O)N1Cc1ccco1`, the growth was 107%.

In the case of `CCOC(=O)c1ccc(C(=N)N)cc1`, the growth was 89.7%.

For `O=C(O)C#Cc1ccc(Cl)cc1`, the growth is 106%.

Regarding `COC(=O)CCOc1ccccc1`, the growth is 92.7%.

`N#Cc1ccc(/C=C/C(=O)c2ccccc2)cc1`: the growth is -35.6% (active) and -54.9% (active).

Still in this experiment, the particulars now being: 100 µM.
`CS/C(=C\c1ccc(C(=O)c2ccc(C)cc2)n1C)S(C)=O` (stereo not given): the growth was 56.9%.
